Laboratory results from ChEMBL document CHEMBL4513216, “Probing the Open Global Health Chemical Diversity Library for Multistage-Active Starting Points for Next-Generation Antimalarials” (ACS Infect Dis, 2020).
Screen size: about 65,000 compounds; about 2,100 (3.2%) showed an effect of 50% or more. The median lay at about -52%. Many of the other results were omitted from the sample, so strong results are more common in it than they were.

tested on: Plasmodium falciparum; experiment: Screen against P. falciparum Asexual Blood Stage (ABS), at 5uM; type: functional, Dd2; conditions: tested at 5 uM

SMILES | INHIBITION
CN(Cc1cnn(C)c1)C1CCCN(Cc2noc(C3CC3)n2)C1 (configuration not stated) | -39.7%
CC(C)c1ccc(NC(=O)Cn2cc(I)cn2)cc1 | -19%
Nc1cc(-c2cc(O)cc(C(=O)O)c2)c2cc[nH]c2n1 | -9.72%
COc1ccc(CN2C[C@H]3CN(Cc4ccncc4)C(=O)[C@H]3C2)cc1 | -22.1%
O=S(=O)(NCCCN1CCCC1)c1cc(F)cc(F)c1 | 67.4%
CN(Cc1ccco1)[C@@H]1CN(Cc2ccccn2)C[C@@H]2CCCO[C@@H]21 | 31.5%
CC(C#N)CSc1ccccc1NCC(=O)NC1CCCCC1 (configuration not stated) | -56.9%
CC(C)c1ccc(CNC(C)c2ccc(S(C)(=O)=O)cc2)cc1 (configuration not stated) | 53.6%
CN1CCCCCC1C(=O)N1CCCN(c2ccccc2)CC1 (configuration not stated) | 61.8%
CCOc1cc(Cl)c(CN2CCC3(CCCNC3=O)C2)cc1OC (configuration not stated) | -15.1%
CC(=O)N1CCc2nc(-c3ccccc3)nc(NC(C)C)c2CC1 | -25.6%
O=C(NC1CCCC1)c1nc(COc2ccc3c(c2)OCO3)no1 | -118%
CCc1nc(C2CCCN2Cc2nnc(C3CCC3)o2)no1 (configuration not stated) | -88%
CN(C)c1ncc(CNC(=O)Nc2ccc(C(F)(F)F)cc2)n1C | 68.3%
Cc1cccc(-n2ncc3c2CCCC3NCC(C)(C)CO)c1C (configuration not stated) | -58.1%
CC1(C)[C@@H]2CC=C(CN3CCCn4nc(C(=O)NCCO)cc4C3)[C@H]1C2 | -43.4%
CC(=O)N(Cc1ncc(C(C)C)o1)C1CCN(Cc2nccn2C)C1 (configuration not stated) | -176%
O=C(NCC1CCOC1)Nc1ccc(Oc2ccc(F)cc2)nc1 (configuration not stated) | 29.4%
N#Cc1cccnc1NCCc1cc(F)cc2c1OCOC2 | -127%
COc1cc(C(=O)NS(=O)(=O)c2cncc(Br)c2)ccc1C | -28.1%
CCc1c(C)nc2cc(C3CCN(Cc4cccnc4)C3)nn2c1O (configuration not stated) | -81.6%
COc1cc(N2CCC3(CC(=O)N(Cc4csc(C)n4)C3)C2)ncn1 (configuration not stated) | -10.7%

SMILES | INHIBITION
Cc1cc2n(n1)CC(CNCc1ccc(Oc3ccccc3)nc1)CN2 (configuration not stated) | 58.9%
O=C(c1cccnc1SC/C=C/c1ccccc1)N1CCOCC(O)C1 (configuration not stated) | 55.5%
COc1cccc(CN2CCCCCC2c2cccs2)c1OC (configuration not stated) | -70.3%
O=c1[nH]c(N2CCN(C3CC3)CC2)nc2c1cnn2-c1ccccc1 | 50.1%
COc1cccc(CNCc2c(C(C)C)nn(C)c2N(C)C)c1 | -5.49%
O=C1CC[C@H]2[C@H](CCN2C(=O)C2CCOC2)N1Cc1ccncc1 (some centres not stated) | -87.6%
CC(C)(C)NC(=O)CN1CCCNCC1 | -113%
Cn1c(=O)c2sccc2n(CC(=O)Nc2cccc(Cl)c2)c1=O | 59.4%
CN(C)[C@@H]1CCN(S(=O)(=O)c2cn(C)cn2)[C@H]1Cc1cccnc1 | -57.5%
CCC(=O)N(C)C1CCN(Cc2ncc(C)c(OC)c2C)CC1 | -102%
Cc1ncc(-c2ccnc(N3CCC[C@@H]3CO)n2)c(-c2cccnc2)n1 | -23.8%
COC(=O)CCC(=O)NCc1cccnc1N1CCc2ccccc2C1 | 58.5%
O=S(=O)(C1CC1)N1CCn2cc(CNc3ccccn3)nc2C1 | -76%
COc1ccc(C2=Nn3c(CCN)nnc3-c3ccccc3C2)cc1 | 32.1%
Cc1ccc(N(CCC#N)C(=O)CN2CCCC2c2cccs2)cc1 (configuration not stated) | 13.3%
Cn1cnc2c1C(COCC1CC1)CN(Cc1ccc3c(c1)OCO3)C2 (configuration not stated) | 41.1%
CC(C)(CNC(=O)CCCOc1cccc(F)c1)C(N)=O | 44.9%
CCc1ccccc1Nc1noc2c1CN(C(=O)CNC(C)=O)CC2 | 45.1%
NC(=O)C1CCN(c2nc3nccc(-c4ccccc4)c3c(=O)[nH]2)CC1 | -99.6%
CCc1nc(C)c(C(=O)N2C[C@@H](C(=O)O)[C@H](C3CC3)C2)s1 | -112%
CCN(CC)C(CNS(=O)(=O)c1ccc(C(=O)NC)cc1)c1ccco1 (configuration not stated) | -31.7%
CN(C)C1Cc2ccccc2N(S(=O)(=O)c2ccccc2C#N)C1 (configuration not stated) | 56.6%

SMILES | INHIBITION
O=C1CC(CNc2cncc(Br)c2)c2ccccc2N1 (configuration not stated) | 12.2%
Cn1ncc2c(NC3CCC(N)CC3)nc(C(C)(C)C)nc21 (configuration not stated) | 65.3%
Cn1cc(S(=O)(=O)NCCc2ccsc2)cn1 | -97%
Cc1cc(C)nc(N2CCCC(c3cccc(-n4ccnc4)n3)C2)n1 (configuration not stated) | 66.3%
Cc1cc2n(n1)CC(CNCc1ccc(-n3cccn3)cc1)CN2 (configuration not stated) | 53.4%
OCCCN1CCc2onc(C(c3ccccc3)c3ccccc3)c2C1 | 49.4%
Cc1nn(C)c(N(C)C)c1CNCc1ccccc1CN(C)C | 18.8%
O=C(c1cccc(F)c1Cl)N(CCO)CC1CC1 | 9.7%
CS(=O)(=O)NC[C@H]1Cn2c(-c3ccc(Cl)cc3)cnc2CO1 | 57.1%
CN(C)C[C@@H]1CCC[C@@H]2CN(c3ncccn3)C[C@@H]21 | 44.8%
CCn1nccc1CN(C)C(=O)Cn1nc(C)cc1C | -52.5%
O=C(Cc1ccc2c(c1)CCCC2)N[C@@H]1CC[C@@H](n2ccnc2)[C@@H]1O | -119%
COc1ccccc1CN1CC[C@H]2[C@@H](C1)[C@H](c1ccsc1)CN2C(C)=O | 29.5%
COC(=O)CC1CCCCN1CC(=O)Nc1ccc(F)cc1Cl (configuration not stated) | -174%
c1cc2c(cc1CSCc1noc(C3CC3)n1)OCCO2 | -17%
Cc1cccc(C(C(=O)N(C)Cc2ccon2)N(C)C)c1 (configuration not stated) | -2.4%
OCCOc1ccccc1CN1CCCC(O)(CO)C1 (configuration not stated) | -48.1%
CN(C)CC1(O)CCCN(c2noc(-c3ccccc3)n2)CC1 (configuration not stated) | -3.62%
Cc1nc(CCCNC(=O)Nc2cc(F)cc(F)c2)n[nH]1 | 0.825%
Cc1cc(N2CCCN(Cc3ccc(C)o3)CC2)ccn1 | 35.2%
CC(C)C(NCc1ccc(Cn2cncn2)cc1)c1ccccc1 (configuration not stated) | 50.1%
COc1ccccc1-c1ncc(CN2C[C@H](O)[C@@H](N3CCCC3)C2)s1 | 16.5%

SMILES | INHIBITION
Cn1nccc1-c1ncc2c(c1C(=O)O)CCN(Cc1ccccc1)C2 | -41.8%
COCC(=O)Nc1ccnc(OCCN(C)C)c1 | -59.7%
CN(Cc1ccc(F)cc1F)Cc1cc2c(cc1Br)OCCO2 | -30.1%
CCc1noc(C2CCCCN2C(=O)c2nnc3ccccc3n2)n1 (configuration not stated) | 65.5%
COc1cccc(OCCNCc2c(C)nn(C)c2N(C)C)c1 | -31.9%
CS(=O)(=O)CCNC(=O)c1ccc(-c2ccco2)[nH]c1=O | -78.3%
CN(C)CCN(C)c1nc(CCc2ccccc2)nc2c1cnn2C | 51.9%
Cc1nn(C)c(C)c1CNCc1cccnc1N1CCOCC1 | -43.9%
COc1ccc(C(C)Nc2cnn(C)c(=O)c2Cl)cc1OC (configuration not stated) | -40.4%
O=C(c1ncoc1C1CC1)N1CCCN(CCCc2ccccc2)CC1 | 69.7%
OCC1CCCCN1CCn1ccnc1-c1nc2ccccc2[nH]1 (configuration not stated) | 13.2%
Cc1ncc(CNC(=O)CCOc2ccccc2)c(C2CCCN2C)n1 (configuration not stated) | -57%
c1cc(C2CC2)n2cnc(C3CN(Cc4ccncc4)CCO3)c2c1 (configuration not stated) | -50%
Cc1cc(N2CCC(c3ncc[nH]3)CC2)nc(N)n1 | -25.6%
CCc1ccc(S(=O)(=O)N2Cc3c(CN(C)C)nn(C)c3C2)cc1 | 63.9%
CCn1cc2c(n1)CN(Cc1nccs1)CC2COCC1CC1 (configuration not stated) | -9.1%
Cc1ccc(CN2CC[C@@H]3[C@@H](CO[C@H]3CN(C)C)C2)o1 | -21.4%
Cc1occc1C(=O)N1CCCC(c2nncn2C)C1 (configuration not stated) | -65.6%
c1ccc(CN2CCCn3nnc(Cn4cccc4)c3C2)nc1 | -33.7%
Cc1nc(NS(=O)(=O)c2cccc(F)c2C)no1 | -25.8%
CS(=O)(=O)C1CCN(S(=O)(=O)Cc2cccc(F)c2)CC1 | -89.8%
COc1cccc(Cl)c1-c1cc(CN)ccc1F | 65.3%

SMILES | INHIBITION
CSc1nccc(N2CCC3(CCCN(Cc4cccc(C)c4)C3)C2)n1 (configuration not stated) | 27.2%
Cc1cccc(C(=O)N2C[C@@H](OCc3cccnc3)[C@H]3OCCC[C@@H]32)n1 | -103%
Cc1cccc(NC2CCN(C(=O)Nc3ccc(F)c(F)c3)CC2)n1 | -20.3%
Cc1ccc(CN(CCN(C)C)Cc2ncc[nH]2)s1 | -73.3%
Cc1n[nH]cc1CNC(=O)Nc1cccc(OCC(F)(F)F)c1 | -31.6%
COc1ccccc1OCCN1CCCCC1Cn1cncn1 (configuration not stated) | -9.63%
CCNC(=O)[C@@H]1C[C@H](N)CN1c1cc(CC)nc(N(C)C)n1 | -67.6%
O=C(c1ccncc1F)N1Cc2nc(COCC3CC3)oc2C1 | -37.7%
CCNC(=O)[C@@H]1C[C@H](N)CN1c1cc(C(F)(F)F)nc(N(C)C)n1 | 20.4%
CC(C)(O)CN1CCN(C(=O)c2ccc(Cl)c3cccnc23)CC1 | -2.98%
COc1cc(C)ccc1S(=O)(=O)N[C@H]1CN(C(C)=O)C[C@@H]1C1CC1 | -120%
Cc1cc(C)cc(CNC(C)c2c(C)nn(C)c2C)c1 (configuration not stated) | 49.4%
CSc1ccc(CNC(c2ccccc2)c2nccn2C)cc1 (configuration not stated) | -22.4%
Cc1cccc(C(C(=O)N(C)Cc2cc(C)no2)N(C)C)c1 (configuration not stated) | 49.9%
Cc1ccsc1CN(c1nc(CCN)nc2ccccc12)C1CC1 | 51.4%
Cc1cccc(CN2Cc3ccnn3CC(COCC3CC3)C2)n1 (configuration not stated) | -11.3%
N[C@@H]1CCN(Cc2ccccc2CS(=O)(=O)c2ccccc2)C[C@H]1O | -23.3%
Cc1ccc(C(CNCc2cccnc2)N2CCOCC2)s1 (configuration not stated) | -0.0343%
COCc1nn(CC2CC2)c2c1CN(Cc1ccco1)CC2 | -53.2%
